Hits are enriched below; roughly 18% of the tested compounds scored in any of these assays.
TGFb inhibitor = qHTS for Inhibitors of TGF-b; HepG2 CAGA-GFP TGF-b/SMAD3 reporter, GFP fluorescence, 18 h; TGF-beta stimulated, 500 pg/mL final; Potency, µM (doses to about 46.1 µM), inactives show at the highest dose activity, negative = inhibition, actives largely listed as inhibitors; hit rate 1.2% among 410,000; AID 588855, 2011; note: potency is the fitted concentration of half-maximal effect; % is set by controls: 0 for no effect and ±100 for the full control effect; nearly all actives have a fitted effect of over 65% in size
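First, reporter cells (HEPG2 CAGA-GFP) rested 2 h at 37 degrees C. Next, compounds were pinned in and TGF-beta added to 500 pg/mL final. After 18 h, GFP was imaged per cell and summed per well.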
IL1B secr inh = qHTS for Inhibitors of Inflammasome Signaling: IL-1-beta AlphaLISA Primary Screen. THP-1 LPS/ATP IL-1B secretion, AlphaLISA, 16 h; stronger effect = lower value. AID 743279, 2014. activity change, % at 57.5 µM. hit rate 4.7% among 360,000; in the data active = activity change below about -50%; inconclusive = mostly about -30% to -49%; note: % is set by controls: 0 for no effect and ±100 for the full control effect
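Secreted IL-1B measured by AlphaLISA bead assay after 16 h compound exposure of THP-1 cells; compounds (final up to 57.5 uM) added 1 h before LPS (250 ng/mL) and ATP (1.25 mM) stimulation; lower signal means less secretion.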
HepG2 tox = qHTS for Inhibitors of TGF-b: Cytotox Counterscreen; HepG2 CAGA-GFP viability, ATP luminescence, 18 h; Potency, µM (highest dose often 46.1 µM), inactives show at the top dose activity change, negative = cytotoxicity, actives largely listed as cytotoxic; hit rate 0.76% among 410,000; note: potency is the fitted concentration of half-maximal effect
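CellTiter-Glo luminescence gave cytotoxicity after 18 hours at 37 degrees C. The cells were HepG2 CAGA-GFP in 1% FBS DMEM, stimulated with 500 pg/mL TGF-beta after compound addition. %Activity was normalised to no-cell wells (complete cell-killing) and DMSO (no toxicity), and curves were fitted and classified.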
TDP1 cell noCPT = qHTS for Inhibitors of human tyrosyl-DNA phosphodiesterase 1 (TDP1): qHTS in cells in absence of CPT; DT40 Tdp1-/- hTDP1 cells, no CPT, ATP luminescence, 48 h; Potency, µM (doses to about 46.2 µM), without a hit: top-dose activity change, negative = growth inhibition, actives largely listed as inhibitors; hit rate 15% among 420,000; note: potency is the fitted concentration of half-maximal effect; % is set by controls: 0 for no effect and ±100 for the full control effect; nearly all actives have a fitted effect of over 55% in size
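Chicken DT40 Tdp1-/- cells stably complemented with human TDP1 were seeded at 400 cells/well with DMSO in place of 20 nM camptothecin. After compound pinning, cells grew at least 48 hr at 37 °C; viability read by CellTiter-Glo luminescence.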
TDP1 block = qHTS Assay for Inhibitors of Tyrosyl-DNA Phosphodiesterase (TDP1); Tyrosyl-DNA phosphodiesterase 1 (Homo sapiens), Q9NUW8; recombinant TDP1, AlphaScreen DNA substrate cleavage; Potency, µM (series often up to 130 µM), inactives show top-dose activity change, negative = inhibition, hits mostly inhibitors; hit rate 0.28% among 350,000; AID 485290, 2010; note: potency is the fitted concentration of half-maximal effect; % is set by controls: 0 for no effect and ±100 for the full control effect; nearly all actives have a fitted effect of over 40% in size
Target sequence (Q9NUW8 whole entry, looked up): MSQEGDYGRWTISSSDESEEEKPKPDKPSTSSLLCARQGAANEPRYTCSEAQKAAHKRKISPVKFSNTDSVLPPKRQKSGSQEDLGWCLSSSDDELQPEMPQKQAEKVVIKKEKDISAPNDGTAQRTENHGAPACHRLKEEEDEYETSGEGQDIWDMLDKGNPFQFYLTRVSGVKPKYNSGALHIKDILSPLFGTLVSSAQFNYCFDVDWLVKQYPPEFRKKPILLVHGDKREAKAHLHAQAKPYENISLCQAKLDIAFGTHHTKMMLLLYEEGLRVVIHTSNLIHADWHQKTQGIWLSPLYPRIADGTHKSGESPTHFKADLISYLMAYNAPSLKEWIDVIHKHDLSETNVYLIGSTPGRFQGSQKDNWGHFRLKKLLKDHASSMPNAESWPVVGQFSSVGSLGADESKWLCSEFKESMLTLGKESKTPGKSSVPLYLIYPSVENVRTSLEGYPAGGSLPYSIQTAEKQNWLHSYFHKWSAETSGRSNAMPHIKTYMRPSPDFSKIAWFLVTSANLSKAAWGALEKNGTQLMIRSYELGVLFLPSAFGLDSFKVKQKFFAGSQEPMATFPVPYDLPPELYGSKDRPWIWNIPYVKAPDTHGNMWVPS
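AlphaScreen read-out: signal falls as enzyme removes the 3' tyrosine-FITC from a 5'-biotinylated DNA oligo (15 nM, 5 min, RT). Enzyme was E. coli-made recombinant Tdp1 at 1 nM, exposed to compound for 15 min beforehand; beads 10 ug/ml, 10 min.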
DT40 TDP1 CPT = qHTS for Inhibitors of human tyrosyl-DNA phosphodiesterase 1 (TDP1): qHTS in cells in presence of CPT; chicken DT40 Tdp1-/-;hTDP1 cells + 20 nM CPT, ATP luminescence, 48 h; Potency, µM (titrated, usually from 46.2 µM), without a hit: at the highest dose activity change, negative = growth inhibition, usual class: inhibitors; hit rate 12% among 420,000; AID 686979, 2013; note: potency is the fitted concentration of half-maximal effect; % is set by controls: 0 for no effect and ±100 for the full control effect; nearly all actives have a fitted effect of over 55% in size
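Chicken DT40 Tdp1-/- cells stably complemented with human TDP1 were seeded at 400 cells/well in medium containing 20 nM camptothecin, exposed to pin-transferred compounds, and grown at 37 °C for at least 48 hr. Viability was read as ATP luminescence.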
An asterisk follows results filed as active; ? = inconclusive; . = no result shown; [ ] = dose if it differs, or a comment. Unless noted, calls come from the whole dose curve; as a rule, active = well fitted curve in the direction sought with a large enough effect; inconclusive = small, poorly fitted or top-dose-only effect, or another doubt; inactive = no such curve, though single readings can be large; an effect the other way counts as inactive or inconclusive.

SMILES	TGFb inhibitor	IL1B secr inh	HepG2 tox	TDP1 cell noCPT	TDP1 block	DT40 TDP1 CPT
Nc1[nH]c(C(=O)c2ccccc2)c(-c2cccnc2)c1C(=O)NCCc1ccc(Cl)cc1Cl	.	-3	.	?	.	?
COc1ccccc1CN1CCC(n2cc(C(=O)N3CCCCC3)nn2)CC1	.	.	.	-12%	.	-13%
CN1CCN(C2Cc3ccccc3Sc3cc(C(F)(F)F)ccc32)CC1 (stereo not given)	?	-98*	20µM*	16µM*	.	?
COCCN1C(=O)C(C(=O)OC)CC2=C1CC(C)(C)CC2=O (stereo not given)	5%	12	5%	-11%	.	-19%
Cc1cc(=S)c2ccccc2[nH]1	-11%	-86*	9%	-15%	1%	?
O=C(NC1CCN(Cc2ccc(Cl)c(Cl)c2)CC1)c1ccccc1	0%	-19	-2%	?	.	21µM*
CCCc1nn2c(C)c(-c3ccccc3)nc2s1	-19%	.	-34%	-19%	-14%	-21%
CCCCCC(=O)N1C[C@H](n2cc(C3CC3)nn2)[C@@H](O)C[C@@H]1c1ccc(C)cc1	0%	-9	-2%	-9%	.	-15%
CCc1ccc(C(=O)COC(=O)c2cc([N+](=O)[O-])ccc2N2CCOCC2)cc1	?	-15	-23%	18µM*	-5%	?
CC(C)(C)c1ccc(S(=O)(=O)N(CCCN2CCOCC2)Cc2cccs2)cc1	-4%	?	0%	16µM*	0%	?
COCCCNC(=O)C1=CCN(S(=O)(=O)c2ccc(C)cc2)CC1	-11%	11	14%	8%	4%	-6%
COC(=O)c1ccc(N)c(N=CC2=C(O)CC(C)(C)CC2=O)c1	0%	4	1%	?	8%	2%
COc1ccc(CN(Cc2ccccc2)C(=O)c2ccncc2)cc1COc1ccc(NC(C)=O)cc1	.	.	.	11µM*	-2%	?
Nc1ccc(C(=O)Nc2ccc(NC(=O)c3ccco3)c(O)c2)cc1	2%	-20	-10%	16µM*	-5%	?
O=C1/C(=C\c2ccco2)NC(=S)N1c1ccccc1	-21%	-22	-21%	29µM*	0%	-13%
O=[N+]([O-])c1ccc(Cl)cc1N1CCCC1	-1%	0	1%	1%	3%	-2%
CCc1cc2c(NCc3ccccc3)nc(C)nc2s1	-24%	-5	-27%	8.2µM*	.	16µM*
CO[C@@H]1COC(=O)C/C=C\[C@@H](C)[C@@H]2C=C[C@H](O)[C@@H](COC(=O)CCC[C@H]1C)O2	.	.	.	.	3%[21 µM]	.
Cc1ccc(NC(=O)CN2CCCC2c2cccn2C)c(Br)c1 (stereo not given)	?	-14	-33%	15µM*	9%	?
c1cncc(-c2nnc(-c3cccnc3)nn2)c1	?	20	-59%	5.2µM*	4%	2.9µM*
COc1ccccc1C1C(C(N)=O)=C(C)Nc2nc(SCc3ccccc3F)nn21 (stereo not given)	15%	.	6%	-16%	3%	?
CCN(CC)S(=O)(=O)c1ccc(NC(=S)NC(=O)C2CCC2)cc1	-1%	-17	-13%	?	2%	18µM*

High-throughput results deposited in PubChem by National Center for Advancing Translational Sciences (NCATS).
